# Compound activity deposited in PubChem BioAssay by several laboratories.
# The list is not random: actives were taken first. Their share in the collection is about 28%.
# DAT uptake mod: modulates human dopamine transporter uptake under cocaine | AID 449768 | B-score at 10 µM | Q01959 | LLC-PK1 hDAT cells, [14C]-dopamine uptake with cocaine IC80; actives deviate in either direction | 110,000 tested, 1.3% active;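 active means Z score or B-score, a plate-position-corrected score, falls beyond the plate's 99.7% confidence bounds, in either direction; inactive means both scores lie inside the 99.7% bounds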;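 further: scored against the spread of the other compound wells on the same plate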
# CYP2C9 act: increases human cytochrome P450 2C9 activity. recombinant CYP2C9, luciferin-H conversion, luminescence; hits give high values; factor 1 = untreated enzyme, 0 = blocked. activation factor at 5 µM. 96,000 tested, 1.4% active;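 active means activation factor of 2 or more for CYP2C9 at a 5 µM dose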;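 further: 0 = sulfaphenazole-blocked wells and 1 = vehicle-only wells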
# CYP2C19 act: increases human CYP2C19 enzyme activity. P33261. recombinant CYP2C19, luciferin-H EGE luminescence; hits give high values; 0 = fully inhibited enzyme, 1 = untreated enzyme. activation factor at 5 µM. 96,000 tested, under 10 active. AID 1025;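 active means activation factor of at least 2 at 5 µM in the primary screen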;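 further: 0 = wells with 2.5 mM tranylcypromine and 1 = vehicle-only wells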
# D1 allo mod: D1 dopamine receptor (human) allosteric modulation; P21728; HEK293 D1, CRE-luciferase, dopamine EC30 potentiation; actives deviate in either direction; B-score at 10 µM; 58,000 tested, 5.9% active;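 active means luminescence count or its row- and column-corrected plate score outside the 99.7% band of the plate's sample wells, on either side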
# Target sequence (P21728 whole entry, looked up): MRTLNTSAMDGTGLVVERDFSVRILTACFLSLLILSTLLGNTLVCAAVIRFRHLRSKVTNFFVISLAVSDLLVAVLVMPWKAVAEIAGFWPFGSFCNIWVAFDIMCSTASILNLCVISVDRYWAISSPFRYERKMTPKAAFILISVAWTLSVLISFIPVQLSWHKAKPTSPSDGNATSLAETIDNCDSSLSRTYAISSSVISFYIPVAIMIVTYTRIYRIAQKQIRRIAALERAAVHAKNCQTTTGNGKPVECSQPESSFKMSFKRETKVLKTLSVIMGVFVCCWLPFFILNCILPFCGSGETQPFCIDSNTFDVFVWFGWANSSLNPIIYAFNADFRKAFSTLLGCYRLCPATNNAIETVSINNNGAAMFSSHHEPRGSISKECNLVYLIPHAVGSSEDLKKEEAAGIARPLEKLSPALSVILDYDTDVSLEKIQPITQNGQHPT
# CYP2C9 inhib: blocks human cytochrome P450 2C9; 96,000 tested, 20% active; AID 777; CYP2C9 Supersomes, luciferin-H conversion, luminescence; inhibition, % at 5 µM;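 active means blocking of liver enzyme CYP2C9 beyond about 50% at 5 µM, limit read from the data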
# CYP2C19 inh: inhibitors of human CYP2C19. 96,000 tested, 21% active. CYP2C19 Supersomes, luciferin-H EGE luminescence, 30 min. P33261. AID 778. inhibition, % at 5 µM;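 active means CYP2C19 inhibition above a set limit at 5 µM in the primary screen, cut at about 50% in these data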;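 further: plate controls were negative control wells for no effect and 2.5 mM tranylcypromine positive control for full effect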
# The depositor's hits bear a star; x = no result given.
SMILES,DAT uptake mod,CYP2C9 act,CYP2C19 act,D1 allo mod,CYP2C9 inhib,CYP2C19 inh
COC(=O)C(O)(c1ccc(NC(=S)NC(=O)c2ccccc2)cc1)C(F)(F)F (stereo not drawn),0.531,0.5,0.9,x,50.4*,9.2
CCOC(=O)C(O)(c1ccc(N(CC)S(=O)(=O)c2ccc(C)cc2)cc1)C(F)(F)F (stereo not drawn),0.103,0.3,0.6,x,68.6*,43.8
CCS(=O)(=O)N1CCCC(C(=O)N2CCC3(CC2)OCCO3)C1 (stereo not drawn),-0.819,0.9,0.4,-1.39,14.8,58.0*
CCCC/C(=N\O)c1c[nH]c2ccccc12,0.0801,0.7,0.3,x,28.0,69.0*
COc1ccc(CCNC(C)CCc2ccc(OC)cc2)cc1 (stereo not drawn),0.0779,1,0.4,x,-1.6,55.1*
Fc1ccc2c(c1)nnn2C1CCN(Cc2ccccc2)CC1,0.176,0.7,0.7,-4.42*,26.3,33.0
CC(=NCCC1=CCCCC1)c1c(O)n(C)c(=O)n(C)c1=O,-0.811,0.5,0.6,-0.345,50.0*,41.6
CCOc1ccccc1-n1c(O)c(C=NCCCN(CC)CC)c(=O)[nH]c1=O,-0.103,1,1,-0.215,-2.1,-0.2
CC(C)c1cccc(C(C)C)c1OCCn1ccnc1,-0.429,0.2,0,1.57,78.0*,99.2*
CNCC(O)c1cc(OCc2ccccc2)c(OCc2ccccc2)cc1F (stereo not drawn),0.2,x,x,x,x,x
COC(=O)C(O)(c1ccc(N(C)S(=O)(=O)c2ccccc2)cc1)C(F)(F)F (stereo not drawn),1.09,0.1,0.1,x,87.8*,92.1*
O=c1[nH]c2ccccc2n1C1CCN(CCCC(c2ccc(F)cc2)c2ccc(F)cc2)CC1,-0.503,x,x,-3.32,x,x
CC(C)CC12CN3CCN(CC(C3)C1O)C2 (stereo not drawn),0.61,1,1.1,-0.026,-3.4,-10.4
CCC(=Nc1ccc2c(c1)CCC2)c1c(O)n(C)c(=O)n(C)c1=O,-0.135,1,1.1,-1.88,0.7,-5.6
COc1ccc(N2C(=O)NC(=O)C(CCc3ccncc3)(CCc3ccncc3)C2=O)cc1,1.12,x,x,x,x,x
O=C1NC(=O)C(CCc2ccncc2)(c2ccccc2)C(=O)N1,0.447,0.1,0.4,-2.02,93.1*,55.3*
Fc1ccc2c(c1)nnn2C1CCN(Cc2nnnn2CCc2ccccc2)CC1,1.7,0.1,0.2,-1.46,94.8*,78.4*
CCOc1ccc(N=C2SCCCN2C)cc1,-0.131,x,x,x,x,x
CCOC(=O)N(C)c1ccc(C(O)(C(=O)OC)C(F)(F)F)cc1 (stereo not drawn),1.16,x,x,x,x,x
O=P(O)(O)C#Cc1ccccc1,x,0.8,1,x,20.5,-2.9
Cc1nc2ccccc2n1C1CCN(Cc2nnnn2CCc2ccccc2)CC1,-0.0219,0.6,0.7,1.37,43.9,30.8
c1ccc(CCn2nnnc2CN2CCC(n3nnc4ccccc43)CC2)cc1,0.173,0.3,0.3,x,68.5*,68.8*
CNCCc1ccccc1,-0.179,x,x,x,x,x
CCn1c(O)c(C(c2ccccn2)c2c(O)n(CC)c(=S)[nH]c2=O)c(=O)[nH]c1=S,-0.227,0.9,1,x,9.3,-3.3
COc1ccc(CCNCc2ccc(OC)c(OC)c2OC)cc1,-0.555,0.9,0.4,x,8.3,62.5*
SMILES,DAT uptake mod,CYP2C9 act,CYP2C19 act,D1 allo mod,CYP2C9 inhib,CYP2C19 inh
O=C1NCCN2CCCC12 (stereo not drawn),-0.487,1.1,1.1,x,-7.9,-10.3
CN(C)C(=O)Oc1ccc(Cl)c2ccccc12,-1,2.1*,0.3,2.08,-106.1,73.0*
CC(=NCCN1CCCCC1)c1c(O)n(Cc2ccccc2)c(=O)[nH]c1=O,-1.14,1.1,1.2,-0.331,-9.8,-18.7
COC(=O)C1=C(c2cccc(OC)c2OC)C[C@@H]2CC[C@H]1N2C(=O)NCCNC(C)=O,-0.973,x,x,x,x,x
CCC(=NCc1ccc(F)cc1)c1c(O)n(C)c(=O)n(C)c1=O,-0.344,0.3,0.2,0.994,66.6*,84.3*
O=C1C2(c3ccccc3)CN3CN(C2)CC1(c1ccccc1)C3,-1.38,1.2,0.5,x,-21.3,54.9*
CC1(C)C2CC=C(CN3CCC(O)CC3)C1C2 (stereo not drawn),-1.14,0.9,1,-0.0175,13.4,3.0
CCOC(=O)N1CCN(C(C)C(=O)c2c[nH]c3ccccc23)CC1 (stereo not drawn),-1.19,0.2,0.1,0.575,83.7*,92.4*
COc1ccc(CCNCc2ccncc2)cc1,-0.638,0.3,0.1,x,71.8*,90.3*
